PubChem BioAssay (NCI)
This is part of a sample that, as a whole, favours compounds with a hit. Of some 83,000 tested, about 20% had one in any assay.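 Results are percent growth after 48 hours of single-concentration exposure. 100 means growth as in untreated cells, lower positive values show inhibition; negative values down to -100 show cell death.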 Values without a mark were called inactive. Calls of active or inactive are those of the source. Rule for the calls: active = growth percent below 10; inactive = the rest.

Columns and labels:
Experiment in all cases: NCI-60 one-dose screen, 48 h (100 = growth as untreated, 0 = no growth, -100 = all killed)
Conditions in all cases: 10 µM unless noted
RPMI-8226 leukemia = system: RPMI-8226 leukemia
OVCAR-8 ovarian = system: OVCAR-8 ovarian
OVCAR-5 ovarian = system: OVCAR-5 ovarian
OVCAR-4 ovarian = system: OVCAR-4 ovarian
SK-OV-3 ovarian = system: SK-OV-3 ovarian
IGROV1 ovarian = system: IGROV1 ovarian
OVCAR-3 ovarian = system: OVCAR-3 ovarian
HS 578T breast = system: HS 578T breast
NCI/ADR-RES ovarian = system: NCI/ADR-RES ovarian
T-47D breast = system: T-47D breast

Row | SMILES | growth (RPMI-8226 leukemia) | growth (OVCAR-8 ovarian) | growth (OVCAR-5 ovarian) | growth (OVCAR-4 ovarian) | growth (SK-OV-3 ovarian) | growth (IGROV1 ovarian) | growth (OVCAR-3 ovarian) | growth (HS 578T breast) | growth (NCI/ADR-RES ovarian) | growth (T-47D breast)
1 | Cc1ccc(Nc2nc(N)c3ccccc3n2)cc1Cl | 24% | 57.8% | 75.5% | 55.7% | 80.4% | 57.3% | 63.5% | 101% | 45.5% | 58.1%
2 | O=C(Nc1ccc(N2CCNCC2)cn1)c1[nH]ncc1Nc1ncnc2sc3c(c12)CCC3 | -38.2% (active) | -38.9% (active) | 20.7% | -53.6% (active) | 79.8% | 77.6% | -39.3% (active) | 73% | 42.6% | 
3 | Nc1ccc(-c2ccc(-c3ccccc3N)c3[nH]c4ccccc4c23)cc1 | 6.61% (active) | 33.1% | 56.7% | 67.7% | 28.7% | 53.7% | 19.4% | 40.7% | -6.69% (active) | 15.2%
4 | O=c1c2cc(F)cc(Cl)c2sc2c(Cl)nc3ccccc3c12 | 115% | 102% | 95.5% | 98.7% | 95% | 74.8% | 108% | 88.4% | 98.3% | 
5 | CN(CCc1ccccc1)C(=S)N(C(=O)c1ccc([N+](=O)[O-])cc1)c1ccc(Cl)cc1 | -15.8% (active) | 99.3% | 100% | 86.3% | 102% | 105% | 83.5% | 95.2% | 98.4% | 
6 | Cc1ccc2cc3c(N)c4c(C)ccc(C)c4nc3nc2c1 | 34.3% | 34.2% | 89.5% | 72.9% | 93.3% | 75.8% | 81.3% | 70% | 72.7% | 
7 | CCOC(=O)c1c(C=O)nc2ccccc2c1/C=C/c1ccc(Cl)cc1 | 85.7% | 104% | 101% | 85.6% | 95.1% | 80.9% | 98.6% | 90.6% | 103% | 86.2%
8 | CN(C)/C=C1\SC(=Nc2ccc(Cl)cc2)NC1=O | 108% | 97.8% | 96% | 108% | 104% | 102% | 107% | 95.5% | 102% | 105%
9 | COc1cc(C(C)n2cc(-c3ccccc3)nn2)ccc1OC1CCCCC1 (centres undefined) | 35% | 55.3% | 92.6% | 55.2% | 73.4% | 77.2% | 67.6% | 91.4% | 49.3% | 
10 | O=C(/C=C/c1cccc(Cl)c1)OCc1ccc2cc1OCC#C/C=C\C#CCO2 | 83.8% | 98.2% | 108% | 95.6% | 105% | 92.2% | 116% | 101% | 96.8% | 84.8%
11 | CN(C)CCCNCc1ccc(-c2ccc(F)c(Cl)c2)o1 | -26.3% (active) | 59.3% | 65.3% | 59.6% | 73.1% | 31.6% | 34.3% | 57.6% | 53.8% | 23.2%
12 | COc1ccc(OC)c(NC(=O)/C(C#N)=C/c2ccco2)c1 | 93.7% | 102% | 115% | 77% | 88.2% | 92.7% | 110% | 108% | 103% | 57.5%
13 | Nc1ccc(-n2c(=O)oc3ccc(Cl)cc3c2=O)c(Cl)c1 | -27.3% (active) | -1.7% (active) | 25.6% | 18.2% | 5.68% (active) | 11.7% | 5.11% (active) | -4.07% (active) | -1.91% (active) | -8.23% (active)
14 | O=C(Nc1ccc(-c2nc3ccc(NC(=O)c4ccc(Cl)cc4)cc3[nH]2)cc1)c1ccc(Cl)cc1 | -22.6% (active) | 21.4% | 39.3% | -2.34% (active) | 60.7% | 45.1% | -64.9% (active) | 57.9% | 40.2% | 
15 | O=C(CCN1C(=O)c2ccccc2C1=O)Nc1ccc(Cl)cc1 | 8.45% (active) | 48.8% | 104% | 91.2% | 97.9% | 77.8% | 78.3% | 39.1% | 74.1% | 60.1%
16 | C#CCn1cc(C=C2C(=O)NC(=O)NC2=O)c2cc(Cl)ccc21 | 70.3% | 87.5% | 74.3% | 75.9% | 112% | 82.8% | 88.5% | 84% | 99.8% | 60.8%
17 | CN(O)c1nc(N(C)O)nc(N2CCOCC2)n1 | 36.8% | 33.8% | 68.9% | 1.09% (active) | 8.47% (active) | 20.1% | 5.41% (active) | 75.9% | 21.6% | 
18 | COc1c(B(O)O)cccc1-c1nc2ccc3[nH]ncc3c2c2c1C1CCC2C1 (centres undefined) | 39.7% | 59.9% | 113% | 115% | 39.8% | 76.1% | 59% | 40.8% | 78.8% | 101%
19 | COc1cc(C(C)n2cc(-c3ccccc3)nn2)ccc1OC1CCCC1 (centres undefined) | 36.1% | 65.6% | 93.1% | 54.9% | 75.8% | 70.9% | 61.5% | 94% | 45% | 
20 | O=C(NC1CCCCC1)C(c1cccs1)N(CCc1ccccc1)C(=O)c1ccco1 (centres undefined) | 79.7% | 88.2% | 87.1% | 95.9% | 89.6% | 97.7% | 96.6% | 93.8% | 94.3% | 85.1%
21 | O=C(Nc1ccc(N2CCNCC2)cc1)c1[nH]ncc1Nc1cc(Oc2ccccc2)ncn1 | -52.9% (active) | 26.9% | -26.4% (active) | 43.3% | 19.4% | 19.7% | 6.24% (active) | 32.4% | 77.5% | 
22 | CCN1C(=O)N(CC)C2Nn3c(s/c(=C\c4ccccc4F)c3=O)=NC21 (centres undefined) | 54.1% | 44% | 76.5% | 84.9% | 44.8% | 61.1% | 28.5% | 56.9% | 7.68% (active) | 72.8%
23 | COc1cccc(C(=O)NC(c2ccc(C)cc2)c2cc(Cl)c3cccnc3c2O)c1 (centres undefined) | 15.5% | 1.23% (active) | 38.6% | 24.9% | 16.2% | -5.14% (active) | 30% | 34.5% | 6.12% (active) | 6.13% (active)
24 | CC1=C(C(=O)OCC2CCN(C(=O)OC(C)(C)C)CC2)[C@H](c2cccc(Br)c2)C2=C(CC(C)(C)CC2=O)N1 | 18.6% | 21.7% | 64.8% | 40% | 56% | 35.9% | 30.9% | 53.5% | 25.3% | 
25 | O=C(Nc1ccc(F)cc1F)c1cc(Br)ccc1O | -10.4% (active) | 8.63% (active) | -7.85% (active) | -0.761% (active) | -21.8% (active) | 15.5% | 0.111% (active) | 10.2% | 1.62% (active) | -20.1% (active)
26 | COc1cc2nc(-c3cccc4cccnc34)nc(NC3CCN(Cc4ccccc4)CC3)c2cc1OC | -48.7% (active) | -55% (active) | -90.6% (active) | -91.1% (active) | -74.7% (active) | -61.5% (active) | -85.9% (active) | -41.7% (active) | 6.52% (active) | 
